# Bioassay records: PubChem BioAssay, National Center for Advancing Translational Sciences (NCATS)
# IL1B secr inh – blocks inflammasome-driven IL-1 beta release; activity change, % at 57.5 µM; AID 743279; 360,000 tested, 4.7% active; THP-1 LPS/ATP IL-1B secretion, AlphaLISA, 16 h; active compounds read low; in the data active = activity change below about -50%; inconclusive = mostly about -30% to -49%
#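 Secreted IL-1B measured by AlphaLISA bead assay after 16 h compound exposure of THP-1 cells; compounds (final up to 57.5 uM) added 1 h before LPS (250 ng/mL) and ATP (1.25 mM) stimulation; lower signal means less secretion.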
# ELG1 repair inh – blocks ELG1-dependent DNA repair in HEK293T cells; HEK293T ELG1-luciferase reporter, luminescence, 16 h; DNA damage induced by 5-fluorouridine; Potency, µM (doses to about 46.1 µM), inactives show at the top dose activity change, negative = inhibition, usual class: inhibitors; 330,000 tested, 2.3% active; note: potency is the fitted concentration of half-maximal effect; nearly all actives have a fitted effect of over 55% in size
#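 Cells (2,000 per well) received 5-fluorouridine plus test compound or DMSO and were incubated 16 hr at 37 °C, 5% CO2. Luciferase activity was read by luminescence 30 min after ONE-Glo addition; signal suppression marked inhibition of damage-induced ELG1 function.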
# TDP1 cell noCPT – qHTS for Inhibitors of human tyrosyl-DNA phosphodiesterase 1 (TDP1): qHTS in cells in absence of CPT. DT40 Tdp1-/- hTDP1 cells, no CPT, ATP luminescence, 48 h. Potency, µM (titrated, usually from 46.2 µM), inactives show top-dose activity change, negative = growth inhibition, most hits filed as inhibitors. 420,000 tested, 15% active. AID 686978, 2013; note: potency is the fitted concentration of half-maximal effect; nearly all actives have a fitted effect of over 55% in size
#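 Chicken DT40 Tdp1-/- cells stably complemented with human TDP1 were seeded at 400 cells/well with DMSO in place of 20 nM camptothecin. After compound pinning, cells grew at least 48 hr at 37 °C; viability read by CellTiter-Glo luminescence.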
# Gal4-VP16 FLuc – Gal4-VP16 reporter inhibition counter-screen. AID 2546. Potency, µM (doses to about 53.6 µM), for inactives: top-dose activity, negative = inhibition, usual class: inhibitors. 310,000 tested, 3.5% active. Drosophila S2 Gal4-VP16 UAS-luciferase, luminescence, 20 h;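 note: Gal4-VP16 expression switched on by copper sulfate through the metallothionein promoter; potency is the fitted concentration of half-maximal effect; nearly all actives have a fitted effect of over 50% in size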
# RORgamma inh – blocks mouse ROR gamma transcriptional activity | Drosophila S2 Gal4-RORgamma UAS-luciferase reporter, 20 h | P51450 | Potency, µM (series often up to 53.6 µM), for the others: top-dose activity change, negative = inhibition, most hits filed as inhibitors | 310,000 tested, 5.4% active; note: potency is the fitted concentration of half-maximal effect; nearly all actives have a fitted effect of over 60% in size
# Target sequence (P51450 whole entry, looked up, the tested form may be a part): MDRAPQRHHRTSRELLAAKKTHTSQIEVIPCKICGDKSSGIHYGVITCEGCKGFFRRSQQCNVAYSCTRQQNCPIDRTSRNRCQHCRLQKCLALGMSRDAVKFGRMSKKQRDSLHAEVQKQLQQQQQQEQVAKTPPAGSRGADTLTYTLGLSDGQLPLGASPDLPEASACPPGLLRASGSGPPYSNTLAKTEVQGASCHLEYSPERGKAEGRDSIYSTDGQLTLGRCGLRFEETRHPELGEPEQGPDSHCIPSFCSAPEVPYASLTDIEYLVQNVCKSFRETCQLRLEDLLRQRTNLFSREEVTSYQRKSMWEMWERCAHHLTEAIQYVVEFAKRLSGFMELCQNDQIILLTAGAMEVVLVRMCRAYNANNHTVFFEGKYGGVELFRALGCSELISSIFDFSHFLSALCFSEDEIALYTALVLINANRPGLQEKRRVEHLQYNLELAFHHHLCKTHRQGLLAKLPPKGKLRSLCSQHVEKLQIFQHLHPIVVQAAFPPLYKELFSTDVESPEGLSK
#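 In this cell-based reporter format, copper sulfate (700 uM final) drives Gal4–ROR gamma fusion expression from a metallothionein promoter in Drosophila Schneider cells; compounds preincubated 1 hr, reporter read after 20 hr at ambient temperature.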
# TDP1 cell CPT – growth inhibition of DT40 Tdp1-/-;hTDP1 cells with camptothecin (screen for TDP1 inhibitors) | chicken DT40 Tdp1-/-;hTDP1 cells + 20 nM CPT, ATP luminescence, 48 h | Potency, µM (titrated, usually from 46.2 µM), inactives show at the highest dose activity change, negative = growth inhibition, usual class: inhibitors | 420,000 tested, 12% active | AID 686979; note: potency is the fitted concentration of half-maximal effect; nearly all actives have a fitted effect of over 55% in size
#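 Cell growth measured by CellTiter-Glo luminescence after a minimum 48 h, 37 C compound exposure with 20 nM CPT in Tdp1-knockout DT40 cells stably expressing hTDP1, seeded 400/well; qHTS titration format.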
# An asterisk follows results filed as active; ? = inconclusive; . = no result given; [ ] = remark or other dose. Hits are enriched below; roughly 21% of the tested compounds scored in any of these assays. Unless noted, calls come from the whole dose curve; as a rule, active = well fitted curve in the direction sought with a large enough effect; inconclusive = small, poorly fitted or top-dose-only effect, or another doubt; inactive = no such curve, though single readings can be large; an effect the other way counts as inactive or inconclusive. % is set by controls: 0 for no effect and ±100 for the full control effect.
SMILES,IL1B secr inh,ELG1 repair inh,TDP1 cell noCPT,Gal4-VP16 FLuc,RORgamma inh,TDP1 cell CPT
COc1ccc(C)cc1-n1c(SCC(=O)Nc2cc(C)on2)nc2ccccc2c1=O,9.7,0.0%,13µM*,1.0%[10 µM],-19.1%,10.3µM*
Cc1ncc2c(c1CNC(=O)c1ccccc1F)CCN(C(=O)c1ccc3c(c1)OCCO3)C2,.,.,0.13µM*,.,.,0.058µM*
Cc1ccc(C(=O)NC(C#N)=C(Cl)Cl)cc1,-103.1*,?,2.31µM*,10µM*,8.91µM*,?
COc1cc2c(cc1OC)C(c1ccccc1N)=NCC2,-18.9,6.1%,20.6µM*,13.0%,-16.6%,?
CCN(c1cccc(C)c1)S(=O)(=O)c1cc2c(cc1C)n(C)c(=O)c(=O)n2C,.,.,-21.8%,.,.,-5.4%
CC(=O)c1ccc(N2CCN(C(=O)C3CCCN(c4ncnc5c4nc4n5CCCCC4)C3)CC2)cc1 (configuration not stated),0.0,2.31µM*,14.6µM*,-13.2%,6.5%,14.6µM*
CCN1CCCC1CNC(=O)c1cnn(-c2ncc(C)c(-c3ccc(F)cc3)n2)c1C(C)C (configuration not stated),.,.,-16.1%,.,.,-2.7%[9.04 µM]
O=C1NC[C@@H](CCCCN2C[C@H](Cc3ccccc3)N(CC3CCCCC3)C(=O)C2=O)N(Cc2ccccc2)C1=O,35.8,.,-20.6%,.,.,0.2%
CCCCC(=O)N(C)c1c(CC)nc2c(OCc3ccccc3C)cccn12,-22.4,.,29.1µM*,.,.,29.1µM*
CCOc1cc2c(cc1OCC)C(c1ccccc1)N(c1ccccc1)C(=O)C2 (configuration not stated),-17.6,-18.4%,16.4µM*,-1.9%,25.3%,16.4µM*
O=C(/C=C/c1ccc(N2CCCCC2)c([N+](=O)[O-])c1)c1ccc(O)cc1,-94.9*,?,18.4µM*,?,11.2µM*,?
CC(=O)Nc1cccc(NC(=O)c2ccccc2OCc2ccccc2)c1,?,?,?,-3.3%,?,?
Cc1ccc(C)c(SCC(=O)Nc2nnc(-c3ccccc3)o2)c1,9.0,-0.9%,?,5.01µM*,2µM*,?
COc1ccc(-n2c(=S)[nH]c3cc(C(=O)Nc4ccccc4OC)ccc3c2=O)c(OC)c1,-9.3,16.4µM*,?,4.47µM*,1.58µM*,-20.9%
Cc1cc(C)c2c(n1)nn1c(C)c(CCC(=O)Nc3ccc(C)c(Cl)c3)c(C)nc21,.,.,?,.,.,-14.4%
Cc1cccc(-n2c(=O)c3c(c4cc(C)ccc4n3C)n(CC(=O)Nc3ccc(C)cc3C)c2=O)c1,.,.,18.5%,.,.,1.4%
Cc1cccc2c(N3CCCC3)nc(CNS(=O)(=O)c3ccc4ccccc4c3)nc12,.,.,?,.,.,1.6%[9.04 µM]
Cc1cc(Cl)ccc1OCC(=O)OCC(=O)Nc1ccc(Cl)cn1,7.7,.,-9.6%,.,.,-16.9%
CC1=CN(S(=O)(=O)c2ccc(C)cc2)C[C@@H]2[C@H]3CC[C@H](C3)[C@H]12,-17.1,-5.3%,?,.,.,?
COc1ccccc1NC(=O)c1cccc(S(=O)(=O)N2CCN(Cc3ccccc3)CC2)c1,-1.6,-8.8%,?,.,.,?
COc1ccc(CNC(=O)O[C@@H]2C[C@H]3C(=O)N(c4ccccc4)C(=O)[C@H]3[C@@]3(CN(S(=O)(=O)c4ccc(C)cc4)C[C@H]3C)[C@@H]2O)cc1OC,-64.2*,.,25.9µM*,.,.,?
C=CCS/C(N)=N\N=C\c1c(O)ccc2ccccc12,0.0,?,?,3.16µM*,0.501µM*,?
Cc1ccc(S(=O)(=O)N2CCCCC2)cc1NC(=O)c1ccc2c(c1)OCO2,-3.1,?,?,-8.0%,37.3%,?
Cc1c(C(=O)N2CCN(S(=O)(=O)c3ccc(F)cc3)CC2)oc2ccccc12,-10.1,-13.6%,?,.,.,?
CCOC(=O)/C(=C/c1cn(C)c2ccccc12)NC(=O)c1ccccc1,14.2,1.6%,?,2.6%,-39.9%,-27.4%
SMILES,IL1B secr inh,ELG1 repair inh,TDP1 cell noCPT,Gal4-VP16 FLuc,RORgamma inh,TDP1 cell CPT
COCCNC(=O)CSC1=N/C(=C/c2ccc(Cl)c(Cl)c2)C(=O)N1c1ccccc1F,-99.2*,?,20.6µM*,?,12.1%,14.6µM*
Cc1c(CCNC(=O)c2ccco2)sc2nc(-c3ccc(F)cc3)nn12,.,.,23.1µM*,.,.,20.6µM*
CCOC(=O)c1c(NC(=O)c2nn(CC)cc2Br)c(C#N)cn1-c1ccccc1,?,?,20.6µM*,-7.9%,14.7%,?
Cc1ccc(NC(=O)c2nc[nH]c2C(=O)Nc2ccc(C)cc2)cc1,-1.9,19.5%,7.31µM*,2.82µM*,1.41µM*,10.3µM*
O=c1cc(-c2ccccc2)n2c(SCc3ccc(Br)cc3)nnc2[nH]1,.,.,-8.6%,.,.,-14.1%
CC1(C)CC2CC(C)(CN2C(=O)c2cccs2)C1 (configuration not stated),26.8,3.5%,8.2µM*,3.1%,0.3%,?
CC(=O)Nc1cc(-c2cccc(C(=O)N(C)C)c2)cn2c(-c3ccccc3)cnc12,-11.2,.,?,.,.,?
Cc1ccc(-c2nn(-c3ccc(F)cc3F)c3c2cnc2ccc(F)cc23)cc1,.,.,-29.6%,.,.,-12.5%
Cc1ccc(NCc2nc3ccccc3n2C)c(C)c1,-17.3,?,?,10µM*,12.6µM*,?
COc1cc2c(c(OC)c1OC)-c1ccc(NCc3ccccc3)c(=O)cc1C(NC(C)=O)CC2 (configuration not stated),84.8,.,0.92µM*,.,.,0.92µM*
CCN(CC)Cc1c(O)ccc2c(=O)c(Oc3ccccc3OC)coc12,1.2,18.7%,-1.5%,-11.8%,-14.6%,-10.2%
Cc1ccc(-c2nc3sc(CCNC(=O)c4ccc(C)c(C)c4)c(C)n3n2)cc1,.,.,-26.7%,.,.,0.9%
CC1(c2ccc(Cl)cc2)NC(=O)N(CC(=O)N2CCc3ccccc32)C1=O (configuration not stated),13.0,22.0%,?,.,.,25.9µM*
CCOC(=O)c1cnc2ccc(OCC)cc2c1N1CCN(c2ccccc2)CC1,-16.8,?,25.9µM*,-9.1%,-9.1%,20.6µM*
Cc1ccc(-c2nn(CC(=O)NC3CCCC3)c3c2cnc2ccc(F)cc23)cc1C,.,.,11.6µM*,.,.,?
COc1ccc(CN2C(=O)C(CC(=O)NCCc3ccccn3)CC(C(=O)N(C)C)=C2C)cc1 (configuration not stated),3.4,.,-18.0%,.,.,24.7%
COc1cc(CC(=O)Nc2ccc3nc(SC)sc3c2)cc(OC)c1OC,77.2,?,20.6µM*,-4.5%,22.1%,?
